# Experimental data as given in PubChem BioAssay.
# Assays:
# [1] = system: Human papillomavirus type 1a protein E7 (residues 44-93); test: small molecules binding HPV E7 44-93 – biochemical, small-molecule microarray, residues 44-93, 635 nm fluorescence, primary screen (AID 1108); settings: fluorescence 635 nm, higher = more signal;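 further: E7 fragment applied at 1 µg/mL in TBST for 1 h at 4 C; score combines spot fluorescence with its signal to noise ratio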
# [2] = hepatitis C replication reporter changes, two-sided – Huh7 cells, luciferase reporter, HCV replication inhibitor project, primary screen (AID 1109); settings: Huh7 HCV replicon luciferase reporter, 48 h; higher = more signal;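 further: huh7 hepatoma cells harbouring a luciferase neomycin HCV replicon reporter; luciferase luminescence as measure of HCV replicon replication; test concentration not given here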
# [3] = target: Left-right determination factor 2 (Homo sapiens) (UniProt O00292); test: small molecules binding LEFTY2 protein – biochemical, small-molecule microarray, 635 nm fluorescence scan, primary screen (AID 1110); settings: higher = more signal
# [4] = target: Calmodulin-1 (Homo sapiens) (UniProt P0DP23); test: small molecules binding calmodulin-1 with EGTA – biochemical, small-molecule microarray, Cy5-labelled CALM1, profiling panel (AID 1111); settings: Cy5-CALM1 binding fluorescence, higher = more signal;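 further: labelled calmodulin applied in Tris saline Tween buffer holding calcium plus EGTA and DTT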
# [5] = target: Calmodulin-1 (Homo sapiens) (UniProt P0DP23); test: small molecules binding Ca-loaded calmodulin-1 – biochemical, small-molecule microarray, Cy5-labelled CALM1, plus calcium, artefact control for SMM control-protein annotation, profiling panel (AID 1112); settings: Cy5-CALM1 binding fluorescence, higher = more signal;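 further: score merges spot fluorescence with signal to noise from triplicate slides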
# [6] = probe aWnt5a binding to arrayed compounds – biochemical, biotinylated probe, 635/667 nm fluorescence, primary screen (AID 1113); settings: small-molecule microarray, higher = more signal;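 further: score merges 667 nm fluorescence intensity with signal-to-noise per printed feature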
# [7] = probe aShh binding to arrayed compounds – biochemical, biotinylated probe, 635/667 nm fluorescence, primary screen (AID 1114); settings: small-molecule microarray, higher = more signal;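 further: probe is biotin-labelled aShh protein from a stem cell growth factor screen; measures binding of labelled protein to compounds printed on the slide; score merges feature fluorescence at 667 nm with signal-to-noise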
# [8] = probe aNog binding to arrayed compounds – biochemical, biotinylated probe, 635/667 nm fluorescence, primary screen (AID 1115); settings: small-molecule microarray, higher = more signal;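 further: probe is biotinylated aNog protein used at 0.15 µg/mL for 1 h at 4 C; z-score combines 667 nm fluorescence of each spot with its signal to noise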
# [9] = target: Torsin-1A-interacting protein 1 (Homo sapiens) (UniProt Q5JTV8); test: compound microarray binding of lysate hLAP1 – cell lysate, small-molecule microarray, COS7 lysate, 635/667 nm fluorescence, primary screen (AID 1116); settings: 635 nm fluorescence, higher = more signal
# [10] = target: Alpha-bungarotoxin (Bungarus multicinctus) (UniProt P60615); test: compounds binding labelled alpha-BTX control protein – biochemical, small-molecule microarray, Alexa647 label, 635/667 nm fluorescence, artefact control for SMM control protein annotation, profiling panel (AID 1117); settings: alpha-BTX-A647 binding fluorescence, higher = more signal
# Sequence of Alpha-bungarotoxin (Bungarus multicinctus) (P60615 whole entry, looked up): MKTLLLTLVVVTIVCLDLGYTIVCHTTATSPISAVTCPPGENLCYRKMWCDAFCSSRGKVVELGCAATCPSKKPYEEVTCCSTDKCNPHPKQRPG
# Sequence of Left-right determination factor 2 (Homo sapiens) (O00292 whole entry, looked up): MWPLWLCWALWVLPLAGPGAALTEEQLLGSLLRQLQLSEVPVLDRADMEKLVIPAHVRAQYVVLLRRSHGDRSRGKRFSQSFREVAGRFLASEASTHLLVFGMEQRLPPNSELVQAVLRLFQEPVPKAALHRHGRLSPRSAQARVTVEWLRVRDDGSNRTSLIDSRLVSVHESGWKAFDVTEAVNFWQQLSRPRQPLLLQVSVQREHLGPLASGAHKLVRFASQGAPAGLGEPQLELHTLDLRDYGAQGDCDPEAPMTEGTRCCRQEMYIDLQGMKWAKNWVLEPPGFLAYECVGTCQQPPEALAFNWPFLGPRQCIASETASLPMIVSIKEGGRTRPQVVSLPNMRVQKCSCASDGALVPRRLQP
# Sequence of Torsin-1A-interacting protein 1 (Homo sapiens) (Q5JTV8 whole entry, looked up): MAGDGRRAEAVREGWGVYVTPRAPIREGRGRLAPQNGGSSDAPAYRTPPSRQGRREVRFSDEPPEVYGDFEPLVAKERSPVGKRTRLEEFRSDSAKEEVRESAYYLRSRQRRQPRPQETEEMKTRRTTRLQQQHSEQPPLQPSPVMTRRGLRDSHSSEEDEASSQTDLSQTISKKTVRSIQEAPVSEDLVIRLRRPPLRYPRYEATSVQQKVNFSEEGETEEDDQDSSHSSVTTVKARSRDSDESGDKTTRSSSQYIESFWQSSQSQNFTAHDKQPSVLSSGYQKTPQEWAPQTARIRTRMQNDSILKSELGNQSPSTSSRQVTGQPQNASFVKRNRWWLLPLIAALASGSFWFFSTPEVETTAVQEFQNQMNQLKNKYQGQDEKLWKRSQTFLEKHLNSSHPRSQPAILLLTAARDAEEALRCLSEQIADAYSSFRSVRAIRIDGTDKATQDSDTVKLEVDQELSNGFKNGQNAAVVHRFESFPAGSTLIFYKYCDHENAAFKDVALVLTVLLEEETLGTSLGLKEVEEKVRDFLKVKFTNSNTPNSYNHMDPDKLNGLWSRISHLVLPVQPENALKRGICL
SMILES,composite z-score [1],z-score [2],composite z-score [3],composite z-score [4],composite z-score [5],composite z-score [6],composite z-score [7],composite z-score [8],composite z-score [9],composite z-score [10]
COc1cc(C(O)C2C=CC3C(=O)N(c4ccccc4)C(=O)C3N2Nc2ccccc2F)cc(OC)c1OC (stereo not given),1.48,-0.892,0.2,1.05,-0.383,0.0357,-0.0146,1.11,0.512,0.983
CC(C)NC(=O)[C@@H]1c2ccccc2C(=O)N(Cc2ccccc2C(F)(F)F)[C@H]1c1ccc(CO)cc1,0.464,-0.692,-1.27,-0.588,-0.721,0.4,0.0649,-1.04,0.0048,-0.198
CC(C)[Si](C#CCCc1ccccc1)(O[C@H](c1ccccc1)c1cn(Cc2ccccc2)nn1)C(C)C,1.32,-1.53,0.345,0.138,-0.662,-0.0239,-0.338,-0.0827,0.427,0.544
C=C(CCCC)/C(=C/C[C@H](OC(=O)c1ccncc1)c1ccccc1OCCO)c1cc(C(=O)OC)ccc1OC,1.22,-2.89,-0.015,-0.0646,-0.636,-0.0331,0.0684,-0.305,0.869,-0.056
Cc1ccc(S[C@]2(C(=O)NCCCN(C)C)CC(=O)N(Cc3ccccc3C(F)(F)F)[C@@H]2c2ccc(CO)cc2I)cc1,0.545,-2.37,-1.17,-0.252,0.236,0.264,-0.403,1.27,0.28,-0.0365
O=C1O[C@H](Cc2ccccc2)[C@@H]2[C@H]3C=CCCC=C3CN2[C@H]1Cc1ccc(O)cc1,-1.94,-1.7,-0.543,-0.342,-0.593,-0.0991,0.207,0.0222,-0.0081,-0.224
[N-]=[N+]=Nc1ccccc1[C@@H]1OC(c2ccc(OCCCO)cc2)=N[C@]1(CCS(=O)(=O)c1ccccc1)C(=O)NCC(O)CO (stereo not given in full),0.535,-0.485,-0.741,0.867,-0.271,-0.0977,-0.0011,0.437,2.18,0.534
COC(=O)C(CC#Cc1ccc2c(c1)[C@]1(C(=O)N2)[C@H](c2ccccc2OCCO)N2[C@H](c3ccccc3)[C@H](c3ccccc3)OC(=O)[C@H]2[C@@H]1C(=O)N1CCc2cc(OC)c(OC)cc2C1)C(=O)OC,1.37,-1.68,0.541,0.0823,-0.34,-0.117,-0.0626,-0.259,1.68,0.647
COc1ccc([Si](C)(C)[C@H]2[C@H](CCO)O[C@@]3(C(=O)N(Cc4ccc(NC(=O)[C@H](C)O)cc4)c4ccccc43)[C@@H]2C)cc1,1.42,-5.22,0.378,1.19,0.0314,-0.105,0.318,0.686,0.989,1.24
Cc1ccccc1C(O)C1C=CC2C(=O)N(c3ccccc3)C(=O)C2N1Nc1ccccc1 (stereo not given),0.0932,1.31,0.256,2.12,0.585,0.0437,0.108,0.189,1.54,1.1
COc1ccc([Si](C)(C)[C@@H]2[C@@H](CC(=O)N3CCC[C@H]3CO)O[C@]3(C(=O)N(Cc4ccc(N5CCOC5=O)cc4)c4ccccc43)[C@H]2C)cc1,1.06,-1.58,0.327,1.08,0.461,-0.175,0.0121,-0.402,1.1,0.931
C=CCOC(=O)[C@@H]1[C@H]2C(=O)O[C@H](c3ccccc3)[C@H](c3ccccc3)N2[C@H](c2ccc(OCCOC(=O)[C@H]3C[C@H]4C(=O)NCC(=O)N4[C@H]3c3cccc(OCCO)c3)cc2)[C@@]12C(=O)Nc1ccc(I)cc12,0.534,-0.582,0.553,1.33,0.0237,-0.0327,0.147,-0.381,1.61,1.39
C=CCOC(=O)[C@@H]1[C@H]2C(=O)O[C@H](c3ccccc3)[C@H](c3ccccc3)N2[C@H](c2ccc(OCCOC(=O)[C@H]3C[C@H]4C(=O)N5CCC[C@H]5C(=O)N4[C@H]3c3cccc(OCCO)c3)cc2)[C@@]12C(=O)Nc1ccc(I)cc12,0.195,-0.898,1.19,-0.0165,0.0231,-0.0566,0.138,0.373,1.09,0.659
O=C1O[C@H](c2ccccc2)[C@H](c2ccccc2)N2[C@H]1[C@@H](C(=O)N1CCN(c3ncccn3)CC1)[C@]1(C(=O)Nc3ccc(C#CCCO)cc31)[C@H]2c1ccc(O)cc1,1.08,-1.38,-0.379,0.562,0.323,0.0215,0.0684,-0.0927,0.516,1.55
Cc1ccc(N2C(=O)c3ccccc3[C@](C)(C(=O)NCCCN(C)C)[C@@H]2c2ccc(CO)cc2)nc1,0.571,-0.199,-1.05,-0.213,-0.338,-0.148,-0.138,-0.348,-0.312,0.149
COc1ccc([Si](C)(C)[C@H]2[C@H](CCO)O[C@@]3(C(=O)N(Cc4cccc(N(C=O)c5ccccc5)c4)c4ccccc43)[C@@H]2C)cc1,1.39,-4.84,0.393,0.909,-0.507,-0.0269,0.0723,0.0199,0.124,0.751
CC(C)(C)N1CC=CC23O[C@@H]4/C=C\CCCOC(=O)C4[C@H]2C(=O)N(CCCO)[C@@H]3C1=O (stereo not given in full),-0.751,0.0578,0.178,-0.71,-0.275,-0.172,-0.0192,0.185,-1.37,-1.62
C=CCC(OC(C)=O)[C@@H]1[C@@H](N(Cc2ccc(-c3cccc(C(F)(F)F)c3)o2)C(=O)Cc2ccc(F)cc2)c2cc(OCCCO)ccc2N1C(=O)Cc1ccc2ccccc2c1 (stereo not given in full),-0.97,0.022,-0.511,-0.599,0.218,-0.0684,0.0684,-0.352,-0.016,-0.772
COc1ccc([Si](C)(C)[C@H]2[C@H](CC(=O)N3Cc4ccccc4C[C@H]3CO)O[C@@]3(C(=O)N(c4ccccc4)c4ccccc43)[C@@H]2C)cc1,1.35,-3.46,0.949,0.392,-0.987,0.127,-0.0119,-0.542,1.7,1.69
[N-]=[N+]=NCc1ccccc1[C@@H]1OC(c2ccc(OCCCO)cc2)=N[C@]1(Cc1ccccc1N=[N+]=[N-])C(=O)NCC(O)CO (stereo not given in full),1.18,-1.41,-0.262,2.58,1.23,0.61,0.0048,2.34,2.74,0.895
